TPT1 inhibitor: inhibitors of Candida albicans tRNA 2'-phosphotransferase TPT1; recombinant caTPT1, FP RNA substrate dephosphorylation; inhibition, % at 5 µM; actives 0.81% (n = 300,000); AID 1962;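 active means inhibition above the mean of all tested compounds plus 3 SD, set per screening campaign, cut at about 24% in these data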
ZTA counter: counter-screen for EBNA-1 inhibitors: inhibitors of Epstein-Barr virus ZTA; P03206; ZTA-DNA binding, fluorescence polarization; inhibition, % at 11 µM; actives 0.15% (n = 320,000); in the data active means inhibition above about 33%
Rpn11 block: inhibitors of human proteasome Rpn11; O00487; human 26S proteasome, Ub4-pepOG fluorescence polarization; 20S core pre-blocked with epoxomicin; inhibition, % at 20 µM; actives 0.59% (n = 360,000);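 active means inhibition at 20 µM, scaled to each plate's controls, above about 33%, limit read from the data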
Target sequence (O00487 whole entry, looked up): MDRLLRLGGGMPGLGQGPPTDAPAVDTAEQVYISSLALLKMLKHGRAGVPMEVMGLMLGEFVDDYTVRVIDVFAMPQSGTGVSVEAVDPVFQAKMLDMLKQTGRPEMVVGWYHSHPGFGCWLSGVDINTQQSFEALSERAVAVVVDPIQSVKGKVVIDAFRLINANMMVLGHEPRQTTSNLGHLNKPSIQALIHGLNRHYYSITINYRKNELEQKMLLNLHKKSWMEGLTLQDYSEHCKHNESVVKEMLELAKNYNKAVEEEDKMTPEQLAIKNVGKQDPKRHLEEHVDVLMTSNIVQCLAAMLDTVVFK
EBNA-1 inhibitor: blocks EBNA-1 binding to DNA. EBNA-1 DNA binding, fluorescence polarization. inhibition, % at 14.8 µM. actives 0.34% (n = 300,000). AID 1950; in the data active means inhibition above about 28%
dFosB activator: activators of mouse delta FosB homodimer; P13346; actives 0.99% (n = 340,000); AID 493131; purified delta FosB, TAMRA-CDK5 oligo fluorescence polarization; percent of positive-control signal above neutral wells; activation, % at 25 µM;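 active means mean activation above about 17%, with every replicate also reaching it, limit read from the data, passing the limit was not always enough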
NR3A LBD binder: modulates the human NR3A ligand-binding domain | NR3A LBD differential scanning fluorimetry, Tm shift; 0% = protein alone, 100% = glycine-bound protein | Tm shift relative to glycine control, % at 25 µM | actives 2.5% (n = 340,000) | AID 1259313;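 active means melting temperature shift of at least 10% of the positive control shift, at one fixed dose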
TPT1 inh confirm: confirmation of Candida albicans TPT1 inhibitors | recombinant caTPT1, fluorescence polarization, RNase T1 coupled | shares compounds with TPT1 inhibitor | actives 74% (n = 2,400) | inhibition, % at 5 µM | AID 2149;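 active means inhibition above the primary screen limit, the mean inhibition of all tested compounds plus 3 SD, cut at about 25% in these data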
RNase T1 counter: RNase T1 inhibition in TPT1 counter-screen | inhibition, % at 5 µM | actives 83% (n = 2,400) | shares compounds with TPT1 inhibitor | AID 2153 | RNase T1 cleavage, fluorescence polarization, 1536-well;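 active means inhibition above the solvent-only control well mean plus 3 SD, limit set per screening run, cut at about 23% in these data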;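 further: inhibitors block cleavage so intact labeled substrate keeps polarization high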
Target sequence (P00651 whole entry, looked up): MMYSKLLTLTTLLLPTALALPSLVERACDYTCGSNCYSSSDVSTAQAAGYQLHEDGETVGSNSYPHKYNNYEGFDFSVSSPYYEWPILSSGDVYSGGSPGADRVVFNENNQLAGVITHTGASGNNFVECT
A number is an active result; - = inactive; . = not tested or not shown; + = active, no number; ! = a repeat was not active. Compounds with a hit are over-represented: about 4.5% of the library has one in this group of screens.

SMILES | TPT1 inhibitor | ZTA counter | Rpn11 block | EBNA-1 inhibitor | dFosB activator | NR3A LBD binder | TPT1 inh confirm | RNase T1 counter
O=C(/C=C/c1cn(CC(O)CN2CCOCC2)c2ccccc12)c1cccs1 (stereo unspecified) | 62.9 | - | . | - | . | . | 81.8 | 88.0
Cc1ccc(-c2nc3sc(C#N)c(N)n3c(=O)c2C#N)cc1 | 24 | - | . | - | - | - | 35 | 48
COc1cc(/C=C(\C#N)c2nc3c(s2)CCCC3)ccc1O | 145.6 | - | . | - | . | . | 168.2 | 152.4
CN1/C(=C\C=C2/C(=O)Oc3ccccc3C2=O)C(C)(C)c2ccccc21 | 98.0 | - | . | - | . | - | - | -
Cc1ccc(-c2ccc(C3C(C#N)=C(N)Oc4n[nH]c(C)c43)o2)cc1 (stereo unspecified) | 35 | - | - | - | - | - | - | -
CC(=O)c1cc(NC(=O)c2cccc(C(F)(F)F)c2)c(=O)oc1/C=C/N(C)C | 117 | - | . | - | - | - | 122 | 128
CCC(=O)Nc1cc(C(=O)O)ccc1Sc1ccc(C)cc1 | - | - | - | - | - | - | . | .
COCCCNC(=O)CN1C(=O)COc2ccc(S(=O)(=O)N3CCOCC3)cc21 | - | - | - | - | - | - | . | .
COc1ccc(C2C(O)C(c3c[nH]c4ccccc34)=NN2C(=O)CCl)cc1 (stereo unspecified) | - | - | - | - | - | - | . | .
Cc1cccc(NC(=S)NNc2cccc(Cl)c2)c1 | - | - | - | - | - | - | . | .
OCCCNc1ncnc2sc3c(c12)CCN(Cc1ccccc1)C3 | 24.4 | - | - | - | - | - | 49.3 | 63.8
CCN(CC)c1ccc(/C=c2\sc3nnc(-c4ccccc4Cl)n3c2=O)cc1 | + | - | . | - | - | - | 176 | 163
Cc1onc(-c2ccccc2Cl)c1C(=O)OCC(=O)c1ccc[nH]1 | - | - | - | - | - | - | . | .
Cc1ccc2nc(NC(=O)CSCC(=O)OCC(=O)c3ccccc3)sc2c1 | 30.1 | - | - | - | - | - | - | -
Cc1ccc(C2=NN(CC(=O)NCCC(C)C)C(=O)CC2)cc1 | - | - | - | - | - | - | . | .
Cc1cccc(NC(=O)c2sc3nc4c(c(-c5cccs5)c3c2N)CN(C)CC4)c1 | 38 | - | - | - | - | - | 28 | 35
COc1ccc(N2CCN(c3ccc(C(=O)O)cc3[N+](=O)[O-])CC2)cc1 | - | - | - | - | - | - | . | .
COc1cccc(NC(=O)CN(C)C(=O)CCc2nc3sc4c(c3c(=O)[nH]2)CCCC4)c1 | - | - | - | - | - | - | . | .
CC(C)(C)C1CCc2c(sc(N)c2C(N)=O)C1 (stereo unspecified) | 25 | - | - | - | - | - | - | -
COC(CNC(=O)CCc1c(C)nc2c(-c3ccccc3)c(C)nn2c1C)OC | - | - | - | - | - | - | . | .
COC1=C/C(=C/c2c(O)c(C#N)c3ccccn23)C=CC1=O | 30 | - | - | - | - | - | - | -
CCN(CC)c1ccc(/C=c2/sc3nnc(-c4ccccc4C)n3c2=O)cc1 | 109 | - | . | - | - | - | 165 | 167
Cc1ccc(-n2c(C)cc(/C=N/Nc3ccc([N+](=O)[O-])cn3)c2C)cc1 | 34 | - | - | - | - | - | 35 | 47
O=C(O)c1ccc(N=Nc2c(O)[nH]c3cc(Cl)ccc23)cc1 | 29 | - | 44 | - | - | - | 54 | 67
N#C/C(=C\c1ccc(-c2ccccc2C(=O)O)o1)c1nc2ccccc2[nH]1 | 95 | - | . | - | - | - | 117 | 121
SMILES | TPT1 inhibitor | ZTA counter | Rpn11 block | EBNA-1 inhibitor | dFosB activator | NR3A LBD binder | TPT1 inh confirm | RNase T1 counter
CCOc1ccc(C2C(C#N)=C(N)SC(N)=C2C#N)c(OCC)c1 | 150 | - | . | - | - | - | - | 32
C=CCN1C(=O)CS/C1=C(\C#N)S(=O)(=O)c1ccc(C)cc1 | 74.2 | - | - | - | - | - | - | -
CCOc1cc2c(C#N)c(N3CCCCC3)nc(N)c2c(N)n1 | 50 | - | . | - | - | - | 49 | 58
S=C(NCCc1ccccc1)N/N=C/c1cccc(Cl)c1Cl | - | - | - | - | - | - | . | .
COc1cccc2cc(C(=O)NCCc3ccccc3)oc12 | - | - | - | - | - | - | . | .
CCN(CC)CCNc1nc(-c2cccs2)c(CC(=O)O)s1 | 28.6 | - | - | - | - | - | - | -
O=c1cc(C(F)(F)F)nc(-n2[nH]c3c(c2=O)CCCC3)[nH]1 | 33 | - | - | - | - | - | - | 28
CCc1ccc(OCC(=O)Nc2ccc(-c3cc4ccccc4oc3=O)c(OC)c2)cc1 | - | - | - | - | - | - | . | .
CC(=N/O)/C(C)=N\NC(=O)c1ccccn1 | - | - | - | - | - | - | . | .
CC1CC(=O)Nc2ccccc2N1C(=O)CSc1ncnc2sccc12 (stereo unspecified) | . | - | - | . | - | - | . | .
O=S(=O)(CCNCCc1ccccc1)NCc1ccccc1 | . | . | - | . | - | - | . | .
Cc1ccc(N/C=C2/Sc3ccccc3NC2=O)cc1 | 28.2 | - | . | - | - | - | 47.2 | 53.3
COc1cccc(CNC(=O)CN2C(=O)COc3ccc(S(=O)(=O)N4CCCC4)cc32)c1 | - | - | - | - | - | - | . | .
CN1/C(=C\C=C(/C#N)C(=O)Nc2ccccc2F)C(C)(C)c2ccccc21 | 123.1 | - | . | - | - | - | 94.6 | 92.9
Cn1c(SCC(=O)NCc2ccco2)nnc1C1CCCC1 | - | - | - | - | - | - | . | .
Cc1ccc(Cn2cc(/C=N/Nc3ccc([N+](=O)[O-])cn3)c3ccccc32)cc1 | 51 | - | - | - | - | - | 34 | 44
CCC(=O)N1CCN(c2ccccc2NC(=S)NC(=O)c2cccc([N+](=O)[O-])c2)CC1 | 39.1 | - | - | - | - | - | - | -
CCC(CO)Oc1cc(NC(=O)c2cccc(Cl)c2)c2ncn(C(C)C)c2c1 (stereo unspecified) | . | - | - | . | - | - | . | .
Cc1cc2nc(/C(C#N)=C\c3ccc(-c4ccccc4C(=O)O)o3)[nH]c2cc1C | 138 | - | . | - | - | - | 145 | 136
Cc1ccc2nc(/C(C#N)=C/c3ccc(-c4ccccc4C(=O)O)o3)[nH]c2c1 | 133 | - | . | - | - | - | 139 | 132
O=C(NCCc1cccs1)C1CC(c2c(Cl)cccc2Cl)=NO1 (stereo unspecified) | - | - | - | - | - | - | . | .
O=C(NCC1CCN(Cc2ccccc2F)CC1)Nc1cc(F)ccc1F | - | - | - | - | - | - | . | .
